Records with an inconclusive call do not appear. A number with no mark means an inactive call. Calls of active or inactive are those of the source. Calls follow the shape of the dose curve; as a rule, active = well fitted curve in either direction with a large enough effect (not every such curve was filed as active); inconclusive = small, poorly fitted or top-dose-only effect, or another doubt; inactive = flat fitted curve, though single readings scatter.
% is scaled to controls: 0 for no effect and ±100 for the full control effect.

The nature of the first assay: AP1 Signaling Pathway (AID 357).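 Also: ME-180 reporter cells stimulated with EGF at its EC50 level.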 The conditions noted are these: ME-180 (cervical carcinoma) AP-1-bla reporter, EGF-induced, beta-lactamase ratio, 5 h; at 17.2 µM (top of the series) unless noted. Put shortly:
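A ratiometric CCF4 readout (405 nm excitation; 460 and 530 nm emission) quantified AP-1-driven beta-lactamase in ME-180 cells after 5 h with compound and EC50 EGF; AC50 values were derived for activators and inhibitors.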
For the compound `Cc1ccc(SCc2[nH]nc3c2C(c2ccc(C)o2)C(C#N)=C(N)O3)cc1` (stereo not drawn), the activity change, negative = inhibition is -23.1%.

For `C=C(Br)CN1CCN(CC(=C)Br)CC1`, the activity change, negative = inhibition is 10.5%.

Turning to `COc1cc(C2C(C(=O)c3ccc(C)o3)=C(O)C(=O)N2c2cc(C)on2)cc(OC)c1OC` (stereo not drawn), the activity change, negative = inhibition was 5.13%.

`CCOC(=O)c1[nH]c2cc3c(cc2c1NC(=O)CN1CCc2ccccc2C1)OCO3`: the activity change, negative = inhibition is -23.5%.

Turning to `O=C(CC(c1ccccc1)c1ccco1)N1CCOCC1` (stereo not drawn), the activity change, negative = inhibition was -9.46%.

Consider `CC1(C(=O)CSc2ncn[nH]2)CCC(=O)O1` (stereo not drawn), for which the activity change, negative = inhibition was -3.81%.

On to `C=C(C)CN1CCN(c2c(CCC#N)c(C)c(C#N)c3nc4ccccc4n23)CC1`, for which the activity change, negative = inhibition is 6.83%.

Take `Cc1cc(=O)oc2c(CN3CCCCC3)c(O)c(Cl)cc12`: the activity change, negative = inhibition is 22.5%.

On to `COCCNc1oc(-c2ccc(Cl)cc2)nc1C#N`, for which the activity change, negative = inhibition is -8.7%.

As to `CN1C(=O)C2(N=c3ccccc3=N2)c2ccccc21`, the activity change, negative = inhibition is 15.2%.

Turning to `COc1ccc(Cn2ccnc2)cc1Br`, the activity change, negative = inhibition was 4.25%.

As to `CCOC(=O)c1c(C)n(C)c2ccc(OC)c(NC(=O)CN3CCCCC3)c12`, the activity change, negative = inhibition was -11.4%.

Turning to `COc1ccccc1C(=O)NCC(=O)n1nc(C)cc1C`, the activity change, negative = inhibition was -3.59%.

As for `CN(C)CCCO[C@H]1[C@H]([C@H](O)CO)O[C@H]2OC(C)(C)O[C@@H]21`, the activity change, negative = inhibition was 6.88% [at 38 µM].

Regarding `Cc1cc(C)n(C(=O)CNC(=O)CCc2ccccc2)n1`, the activity change, negative = inhibition is 8.64%.

For the compound `CCOC(=O)C(OC(=O)c1sc(=S)n(C)c1C)C(C)=O` (stereo not drawn), the activity change, negative = inhibition was 18%.

For `CSc1nc2sc3c(c2c(=O)n1C1CCCCC1)CCN(C)C3`, the activity change, negative = inhibition is -0.967%.

In the case of `COc1cc2c(cc1OC)C1(CCCC1)C(N)=C2C#N`, the activity change, negative = inhibition was -17.7%.

Regarding `CC(=O)[C@@]1(O)CC[C@H]2[C@@H]3CCC4=CC(=O)CC[C@]4(C)[C@H]3[C@@H](O)C[C@@]21C`, the activity change, negative = inhibition was 3.13%.

With `CCCOc1ccc(/C(O)=C2/C(=O)C(=O)N(CCCn3ccnc3)C2c2cccs2)cc1` (stereo not drawn), the activity change, negative = inhibition was -14.1%.

On to `O=C(Nc1ccc2c(c1)OCO2)c1cncc(Br)c1`, for which the activity change, negative = inhibition is -12.1%.

`CCOC(=O)c1c(N)sc(=S)c2c1CCC2`: the activity change, negative = inhibition is -21.1%.

For `COC(=O)c1ccc(C2NC(C(=O)O)CS2)cc1` (stereo not drawn), the activity change, negative = inhibition is 5.95%.

As for `O=C(COc1ccccc1)Nc1ccc(-c2nnc(-c3ccco3)o2)cc1`, the activity change, negative = inhibition was 6.06%.

For `Oc1ccc(Br)cc1CNn1cnnc1`, the activity change, negative = inhibition was 2.16%.

As to `COc1ccccc1C1/C(=C(/O)c2ccc(OC(C)C)cc2)C(=O)C(=O)N1c1cc(C)on1` (stereo not drawn), the activity change, negative = inhibition was -28.1%.

As to `CC(C)(C)n1nnc(CCc2nnn(C(C)(C)C)n2)n1`, the activity change, negative = inhibition is 1.01%.

Turning to `Cc1cc(=O)oc(C)c1C(=O)NCC(C)NC(=O)c1c(C)cc(=O)oc1C` (stereo not drawn), the activity change, negative = inhibition was 0.223%.

As to `Cn1c(=O)[nH]c(=O)c2c1nc(Br)n2CCSc1nnnn1-c1ccccc1`, the activity change, negative = inhibition was -14.1%.

As for `Cc1ccc(Oc2nc3c(c(=O)n(Cc4ccccc4F)c(=O)n3C)n2C)cc1`, the activity change, negative = inhibition is -27.5%.

For `COc1ccc(-c2nc3n(n2)C(=O)CC(c2ccco2)S3)cc1` (stereo not drawn), the activity change, negative = inhibition was -9.14%.

Regarding `CCN(CC)CCCN1C(=O)C(=O)/C(=C(/O)c2ccc3c(c2)CC(C)O3)C1c1ccncc1` (stereo not drawn), the activity change, negative = inhibition was 0.667%.

For the compound `CCCCCCCCCCCCCCCCCC(=O)NC[C@@H](COP(=O)([O-])OCC[N+](C)(C)C)OCC`, the activity change, negative = inhibition was -12.5% [at 38 µM].

As for `ClC(Br)=C(n1cnc2ccccc21)n1cnc2ccccc21`, the activity change, negative = inhibition is -25.5%.

`CC(C)(C)OC(=O)N1CC=C2C(C#N)=C(N)C(C#N)(C#N)[C@H](c3cccnc3)[C@H]2C1`: the activity change, negative = inhibition was 3.85%.

Turning to `COCc1cc(C)nc(SCC(=O)Nc2ccc(C)c(C)c2)c1C#N`, the activity change, negative = inhibition was 2.07%.

`CC[C@H](C)[C@@H]1O[C@]2(CC[C@@H]1C)C[C@H]1C[C@H](CC=C(C)[C@@H](O[C@@H]3C[C@H](OC)[C@H](O[C@@H]4C[C@H](OC)[C@H](O)[C@H](C)O4)[C@H](C)O3)[C@@H](C)C=CC=C3CO[C@@H]4[C@@H](O)C(C)=C[C@@H](C(=O)O1)[C@]34O)O2`: the activity change, negative = inhibition was -26.8%.

With `O=C1c2ccccc2S(=O)(=O)N1CC(O)COc1ccc(Cl)cc1` (stereo not drawn), the activity change, negative = inhibition was -4.25%.

Take `CCc1ccc(NC(=O)CSC2=C(C#N)C(c3ccc4c(c3)OCO4)CC(=O)N2)cc1` (stereo not drawn): the activity change, negative = inhibition is -19.8%.

The nature of another assay: NFAT Signaling Pathway (AID 444).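 Also: carbachol stimulus at about its EC50 of 1 µM final.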 The note with it: Jurkat NFAT-bla M1, carbachol, beta-lactamase ratio, 5 h; at 17.2 µM (top of the series) unless noted. Put shortly: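 Jurkat cells carrying an NFAT-driven β-lactamase reporter and co-transfected muscarinic M1 receptor were treated with compound plus carbachol (1 uM final, an EC50 level) for 5 h at 37 °C. CCF4 loading followed for 1 h at RT; 460/530 nm ratio gave %activity.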
`Cc1ccc(SCc2[nH]nc3c2C(c2ccc(C)o2)C(C#N)=C(N)O3)cc1` (stereo not drawn): the activity change, negative = inhibition was -18.9%.

Turning to `C=C(Br)CN1CCN(CC(=C)Br)CC1`, the activity change, negative = inhibition is -10.3%.

For `COc1cc(C2C(C(=O)c3ccc(C)o3)=C(O)C(=O)N2c2cc(C)on2)cc(OC)c1OC` (stereo not drawn), the activity change, negative = inhibition is -1.16%.

Regarding `CCOC(=O)c1[nH]c2cc3c(cc2c1NC(=O)CN1CCc2ccccc2C1)OCO3`, the activity change, negative = inhibition is -10.9%.

As for `O=C(CC(c1ccccc1)c1ccco1)N1CCOCC1` (stereo not drawn), the activity change, negative = inhibition was 1%.

In the case of `CC1(C(=O)CSc2ncn[nH]2)CCC(=O)O1` (stereo not drawn), the activity change, negative = inhibition is 2.7%.

On to `C=C(C)CN1CCN(c2c(CCC#N)c(C)c(C#N)c3nc4ccccc4n23)CC1`, for which the activity change, negative = inhibition was 20%.

As for `Cc1cc(=O)oc2c(CN3CCCCC3)c(O)c(Cl)cc12`, the activity change, negative = inhibition was 23.5%.

As to `COCCNc1oc(-c2ccc(Cl)cc2)nc1C#N`, the activity change, negative = inhibition was -6.46%.

For the compound `CN1C(=O)C2(N=c3ccccc3=N2)c2ccccc21`, the activity change, negative = inhibition is 25.6%.

Regarding `COc1ccc(Cn2ccnc2)cc1Br`, the activity change, negative = inhibition was -14%.

Turning to `CCOC(=O)c1c(C)n(C)c2ccc(OC)c(NC(=O)CN3CCCCC3)c12`, the activity change, negative = inhibition was -1.27%.

With `COc1ccccc1C(=O)NCC(=O)n1nc(C)cc1C`, the activity change, negative = inhibition was -5.21%.

For `CN(C)CCCO[C@H]1[C@H]([C@H](O)CO)O[C@H]2OC(C)(C)O[C@@H]21`, the activity change, negative = inhibition is 5.42% [at 38 µM].

Regarding `Cc1cc(C)n(C(=O)CNC(=O)CCc2ccccc2)n1`, the activity change, negative = inhibition was 9.94%.

With `CCOC(=O)C(OC(=O)c1sc(=S)n(C)c1C)C(C)=O` (stereo not drawn), the activity change, negative = inhibition is 6.69%.

Consider `CSc1nc2sc3c(c2c(=O)n1C1CCCCC1)CCN(C)C3`, for which the activity change, negative = inhibition was -81.1% (active).

For `COc1cc2c(cc1OC)C1(CCCC1)C(N)=C2C#N`, the activity change, negative = inhibition is -1.71%.

For `CC(=O)[C@@]1(O)CC[C@H]2[C@@H]3CCC4=CC(=O)CC[C@]4(C)[C@H]3[C@@H](O)C[C@@]21C`, the activity change, negative = inhibition is -20.8%.

In the case of `CCCOc1ccc(/C(O)=C2/C(=O)C(=O)N(CCCn3ccnc3)C2c2cccs2)cc1` (stereo not drawn), the activity change, negative = inhibition is 2.88%.

On to `O=C(Nc1ccc2c(c1)OCO2)c1cncc(Br)c1`, for which the activity change, negative = inhibition is -3.16%.

Regarding `CCOC(=O)c1c(N)sc(=S)c2c1CCC2`, the activity change, negative = inhibition was -6.19%.

`COC(=O)c1ccc(C2NC(C(=O)O)CS2)cc1` (stereo not drawn): the activity change, negative = inhibition is 6.25%.

For the compound `O=C(COc1ccccc1)Nc1ccc(-c2nnc(-c3ccco3)o2)cc1`, the activity change, negative = inhibition is 7.57%.

`Oc1ccc(Br)cc1CNn1cnnc1`: the activity change, negative = inhibition is 9.44%.

On to `COc1ccccc1C1/C(=C(/O)c2ccc(OC(C)C)cc2)C(=O)C(=O)N1c1cc(C)on1` (stereo not drawn), for which the activity change, negative = inhibition was 27.8%.

Take `CC(C)(C)n1nnc(CCc2nnn(C(C)(C)C)n2)n1`: the activity change, negative = inhibition is -17.9%.

With `Cc1cc(=O)oc(C)c1C(=O)NCC(C)NC(=O)c1c(C)cc(=O)oc1C` (stereo not drawn), the activity change, negative = inhibition is 10.2%.

As to `Cn1c(=O)[nH]c(=O)c2c1nc(Br)n2CCSc1nnnn1-c1ccccc1`, the activity change, negative = inhibition is 1.39%.

Consider `Cc1ccc(Oc2nc3c(c(=O)n(Cc4ccccc4F)c(=O)n3C)n2C)cc1`, for which the activity change, negative = inhibition is 11.5%.

Regarding `COc1ccc(-c2nc3n(n2)C(=O)CC(c2ccco2)S3)cc1` (stereo not drawn), the activity change, negative = inhibition is 0.813%.

Take `CCN(CC)CCCN1C(=O)C(=O)/C(=C(/O)c2ccc3c(c2)CC(C)O3)C1c1ccncc1` (stereo not drawn): the activity change, negative = inhibition was 13.1%.

As to `CCCCCCCCCCCCCCCCCC(=O)NC[C@@H](COP(=O)([O-])OCC[N+](C)(C)C)OCC`, the activity change, negative = inhibition is 28.6% [at 38 µM] (active).

`ClC(Br)=C(n1cnc2ccccc21)n1cnc2ccccc21`: the activity change, negative = inhibition was -11.4%.

For the compound `CC(C)(C)OC(=O)N1CC=C2C(C#N)=C(N)C(C#N)(C#N)[C@H](c3cccnc3)[C@H]2C1`, the activity change, negative = inhibition is 4.36%.

With `COCc1cc(C)nc(SCC(=O)Nc2ccc(C)c(C)c2)c1C#N`, the activity change, negative = inhibition is 3.23%.

With `CC[C@H](C)[C@@H]1O[C@]2(CC[C@@H]1C)C[C@H]1C[C@H](CC=C(C)[C@@H](O[C@@H]3C[C@H](OC)[C@H](O[C@@H]4C[C@H](OC)[C@H](O)[C@H](C)O4)[C@H](C)O3)[C@@H](C)C=CC=C3CO[C@@H]4[C@@H](O)C(C)=C[C@@H](C(=O)O1)[C@]34O)O2`, the activity change, negative = inhibition was -35.3%.

As to `O=C1c2ccccc2S(=O)(=O)N1CC(O)COc1ccc(Cl)cc1` (stereo not drawn), the activity change, negative = inhibition is -2.04%.

As to `CCc1ccc(NC(=O)CSC2=C(C#N)C(c3ccc4c(c3)OCO4)CC(=O)N2)cc1` (stereo not drawn), the activity change, negative = inhibition is -5.09%.

For the origin of these results see PubChem BioAssay (NCATS).
